The results in this text go back to the supplement of paper PMC11624193, “Coupling cellular drug-target engagement to downstream pharmacology with CeTEAM” (Nature Communications, 2024).

Values without a mark were called inactive.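 The calls were made as follows: active = log2 fold change beyond 2 SD from the library mean after excluding viability outliers; inactive = within 2 SD.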

The target of the test is PARP1 L713F-nLuc biosensor (HCT116) (UniProt P09874). Put plainly: PARP1 L713F-nLuc/akaLuc ratio relative to DMSO control (biosensor stabilization) (fold change); higher = more PARP1 biosensor stabilization (target engagement / stabilizer), active = hit call of the paper. The settings on record: stock concentration (mM; final µM = stock mM x 1): 10; 24 h.
Sequence of PARP1 L713F-nLuc biosensor (HCT116) (P09874 whole entry L713F, looked up): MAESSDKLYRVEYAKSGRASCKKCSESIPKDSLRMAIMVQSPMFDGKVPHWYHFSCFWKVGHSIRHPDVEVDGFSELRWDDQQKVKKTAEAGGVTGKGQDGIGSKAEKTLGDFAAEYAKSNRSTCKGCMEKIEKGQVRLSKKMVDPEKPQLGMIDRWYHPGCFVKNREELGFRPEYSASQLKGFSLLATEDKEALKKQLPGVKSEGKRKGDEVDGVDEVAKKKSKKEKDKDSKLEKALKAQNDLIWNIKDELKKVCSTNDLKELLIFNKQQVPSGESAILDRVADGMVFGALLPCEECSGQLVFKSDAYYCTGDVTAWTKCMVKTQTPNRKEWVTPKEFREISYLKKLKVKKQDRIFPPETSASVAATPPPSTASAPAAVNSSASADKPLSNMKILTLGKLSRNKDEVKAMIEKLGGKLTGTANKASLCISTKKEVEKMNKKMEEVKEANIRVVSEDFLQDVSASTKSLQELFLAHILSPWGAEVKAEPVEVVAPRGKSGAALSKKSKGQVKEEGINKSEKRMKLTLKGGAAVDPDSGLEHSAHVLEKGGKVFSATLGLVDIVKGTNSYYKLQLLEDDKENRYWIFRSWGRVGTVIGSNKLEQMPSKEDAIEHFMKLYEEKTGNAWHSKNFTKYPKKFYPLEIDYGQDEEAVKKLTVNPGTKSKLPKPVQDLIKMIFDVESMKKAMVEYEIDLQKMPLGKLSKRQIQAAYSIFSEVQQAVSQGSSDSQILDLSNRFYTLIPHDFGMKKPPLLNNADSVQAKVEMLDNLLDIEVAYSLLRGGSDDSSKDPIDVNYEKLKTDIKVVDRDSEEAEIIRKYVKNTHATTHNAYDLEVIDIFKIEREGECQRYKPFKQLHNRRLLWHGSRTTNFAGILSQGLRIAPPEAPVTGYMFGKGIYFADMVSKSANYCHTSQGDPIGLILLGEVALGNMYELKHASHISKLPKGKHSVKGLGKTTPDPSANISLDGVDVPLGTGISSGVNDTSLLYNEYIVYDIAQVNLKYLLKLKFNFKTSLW
For `COc1cc2ncnc(Oc3cccc(NC(=O)Nc4cc(C(C)(C)C(F)(F)F)on4)c3)c2cc1OC`, the “PARP1 L713F-nLuc/akaLuc ratio” value is 1.02.

With `COc1cc2nc(N3CCCN(C)CC3)nc(NC3CCN(Cc4ccccc4)CC3)c2cc1OC`, the “PARP1 L713F-nLuc/akaLuc ratio” value was 0.488.

`NC(=O)c1cccc2cn(-c3ccc([C@@H]4CCCNC4)cc3)nc12` [Niraparib (R-enantiomer)]: the “PARP1 L713F-nLuc/akaLuc ratio” value was 8.24 (active).

For the compound `O=c1oc2cc(O)ccc2c2ccccc12` [Urolithin B], the “PARP1 L713F-nLuc/akaLuc ratio” value was 0.914.

With `Nc1nc(OCc2cc(Br)cs2)c2[nH]cnc2n1` [Lomeguatrib], the “PARP1 L713F-nLuc/akaLuc ratio” value is 1.01.

Regarding `CC(C)NC(=O)COc1cccc(-c2nc(Nc3ccc4[nH]ncc4c3)c3ccccc3n2)c1`, the “PARP1 L713F-nLuc/akaLuc ratio” value was 0.38.

For `NC(=O)c1ccccc1` [Benzamide], the “PARP1 L713F-nLuc/akaLuc ratio” value was 1.08.

On to `COc1cc(C=CC(=O)O)cc(OC)c1O` (stereo in doubt) [Sinapinic acid], for which the “PARP1 L713F-nLuc/akaLuc ratio” value is 0.83.

With `Cn1c(Nc2ccc(C(F)(F)F)cc2)nc2cc(Oc3ccnc(-c4ncc(C(F)(F)F)[nH]4)c3)ccc21`, the “PARP1 L713F-nLuc/akaLuc ratio” value was 0.546.
